The results in this text go back to the supplement of paper PMC7156485.

Holding throughout (conditions): concentration: 10 µM; 24 h
The test system of test [1] is HCC1569. The test is described as follows: cell number relative to DMSO (% of DMSO); higher = more cells (less growth inhibition / toxicity). A digest of the protocol:
(§1)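 Treatment: HCC1569 and TDF cells, 800 per well in 384-well plates with RPMI and 10% FBS, were given compounds at 10 µM for 24 h at 37 °C, in triplicate. Readout: after 3.7% formaldehyde fixation, cells were stained with a rabbit anti-H1.0 antibody, an AlexaFluor 647 secondary and DAPI. Reported values are H1.0 nuclear intensity or cell number as percent of the plate control, taken as the median of replicates, with positional smoothing for HCC1569.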

Test [2] has as its system TDF. Described as above. In outline:
as §1

For test [3], the system named is TDF. The test is described as follows: H1.0 immunofluorescence intensity relative to DMSO (% of DMSO); higher = stronger H1.0 induction, active = 120 or more. A digest of the protocol: as §1
The test system of test [4] is HCC1569. The test is described as follows: H1.0 immunofluorescence intensity relative to DMSO (% of DMSO); higher = stronger H1.0 induction, active = 140 or more. A digest of the protocol: as §1

The structures appear in SMILES notation. ± gives the standard deviation of the averaged measurements.
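Wherever H1.0 immunofluorescence intensity relative to DMSO is given: TDF is a line of transformed human dermal fibroblasts of mesenchymal origin.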
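Wherever cell number relative to DMSO is given: TDF denotes transformed human dermal fibroblasts of mesenchymal origin.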

On to `Cn1cc[nH]c1=S` [Methimazole], for which the cell number was 107 in test [1] and 103 in test [2]. Also, the results for the H1.0 immunofluorescence intensity in test [3] and in test [4] were 97.9 (inactive) and 102 (inactive), respectively.
`CNC(=O)c1cc2c(cn1)[nH]c1ccccc12` [N-Methyl-beta-carboline-3-carboxamide]: the results for the cell number in test [1] and in test [2] were 107 and 111, respectively. Besides, the H1.0 immunofluorescence intensity in test [3] is 87.9 (inactive); in test [4] it was 85.2 (inactive).
On to `CN1C2CCC1CC(OC(=O)c1c[nH]c3ccccc13)C2` (configuration not stated) [Tropisetron], for which the cell number is 102 in test [1] and 92.9 in test [2]. Besides, the values for the H1.0 immunofluorescence intensity in test [3] and in test [4] were 101 (inactive) and 112 (inactive), respectively.
For the molecule `NS(=O)(=O)c1cc2c(cc1Cl)NC(C(Cl)Cl)NS2(=O)=O` (configuration not stated) [Trichloromethiazide], the results for the cell number in test [1] and in test [2] were 106 and 105, respectively. The H1.0 immunofluorescence intensity was 93.9 (inactive) in test [3] and 110 (inactive) in test [4].
With `COc1ccc(CNC(=O)Nc2ncc([N+](=O)[O-])s2)cc1` [GSK-3b Inhibitor VIII], the cell number came out at 91 in test [1] and 106 in test [2]. The H1.0 immunofluorescence intensity is 96.6 (inactive) in test [3] and 128 (inactive) in test [4].
Take `Nc1nc(=O)c2ncc(=O)[nH]c2[nH]1` [Isoxanthopterin]: the cell number in test [1] was 104; in test [2] it was 108. Also, the H1.0 immunofluorescence intensity in test [3] is 92.2 (inactive); in test [4], 94.9 (inactive).
On the same counts, the results for `c1ccc2c(CC3=NCCN3)cccc2c1` [Naphazoline] are 99.4, 102, 98 (inactive) and 113 (inactive).
Consider `NC(=O)C1=CN(C2OC(COP(=O)([O-])OP(=O)([O-])OCC3OC(n4cnc5c(N)ncnc54)C(OP(=O)([O-])[O-])C3O)C(O)C2O)C=CC1.[Na+].[Na+].[Na+].[Na+]` (configuration not stated) [NADPH tetrasodium], for which the cell number in test [1] was 103; in test [2], 102. In addition, the H1.0 immunofluorescence intensity in test [3] was 96.9 (inactive); in test [4], 99.1 (inactive).
With `O=c1sn(-c2cccc3ccccc23)c(=O)n1Cc1ccccc1` [4-benzyl-2-(1-naphthyl)-1,2,4-thiadiazolidine-3,5-dione], the results for the cell number in test [1] and in test [2] were 94.9 and 90.9, respectively. Also, the H1.0 immunofluorescence intensity in test [3] was 101 (inactive); in test [4], 98.8 (inactive).
Turning to `O=C(O)C=Cc1ccc(Cn2ccnc2)cc1` [Ozagrel], the figures for the cell number in test [1] and in test [2] were 100 and 101, respectively. In addition, the results for the H1.0 immunofluorescence intensity in test [3] and in test [4] were 93.8 (inactive) and 104 (inactive), respectively.
The corresponding values for `CCCCCCCCCCCCCC(=O)NC(C)C(O)c1ccccc1` [L-erythro MAPP] are 97.3, 103, 98 (inactive) and 108 (inactive).
`Cc1cc(N)c2ccccc2[n+]1CCCCCCCCCC[n+]1c(C)cc(N)c2ccccc21.[Cl-].[Cl-]` [Dequalinium dichloride]: the results for the cell number in test [1] and in test [2] were 74.8 and 64.1, respectively. For the same molecule, the results for the H1.0 immunofluorescence intensity in test [3] and in test [4] were 102 (inactive) and 123 (inactive), respectively.
On to `CN(C)CCCN1c2ccccc2CCc2ccc(Cl)cc21.Cl` [Clomipramine hydrochloride], for which the cell number in test [1] amounted to 89.6; in test [2], 102. Also, the results for the H1.0 immunofluorescence intensity in test [3] and in test [4] were 107 (inactive) and 122 (inactive), respectively.
Take `Cc1ccc(F)c(NC(=O)Nc2ccc(-c3cccc4[nH]nc(N)c34)cc2)c1`: the cell number in test [1] was 92.4; in test [2] it was 90.1. The H1.0 immunofluorescence intensity in test [3] and in test [4] was 101 (inactive) throughout.
Turning to `O=C(C=Cc1ccc(O)c(O)c1)OCCc1ccccc1`, the cell number amounted to 74.8 ± 3.7 in test [1] and 85.77 ± 0.57 in test [2]. Further, the results for the H1.0 immunofluorescence intensity in test [3] and in test [4] were 93.1 (inactive) and 113 (inactive), respectively.
The corresponding values for `CCOC(=O)c1csc(Nc2ccc(Cl)cc2)n1` [ethyl 2-(4-chloroanilino)-1,3-thiazole-4-carboxylate] are 97, 99.4, 99.7 (inactive) and 113 (inactive).
On the same counts, the results for `Nn1nnc2ccccc21` [1-Aminobenzotriazole] are 106, 107, 92.8 (inactive) and 85.9 (inactive).
With `Fc1ccc(C2CCNCC2COc2ccc3c(c2)OCO3)cc1` (configuration not stated) [Paroxetine], the figures for the cell number in test [1] and in test [2] were 97.7 and 99.3, respectively. Besides, the H1.0 immunofluorescence intensity in test [3] is 99.1 (inactive); in test [4] it was 114 (inactive).
The corresponding values for `CN(C)CCCSc1ccccc1NC(=O)C=Cc1ccccc1` [Cinanserin] are 103, 102, 102 (inactive) and 107 (inactive).
Take `Cc1c(C)c2c(c(C)c1OC(=O)CCC(=O)O)CCC(C)(CCCC(C)CCCC(C)CCCC(C)C)O2` (configuration not stated) [Tocopherol succinate]: the cell number in test [1] was 98.1; in test [2], 109. Moreover, the values for the H1.0 immunofluorescence intensity in test [3] and in test [4] were 94.4 (inactive) and 102 (inactive), respectively.
Regarding `O=c1cc(-c2ccccc2)oc2cc(O)c(O)c(O)c12` [Baicalein], the cell number is 98.9 ± 2.6 in test [1] and 92.95 ± 0.67 in test [2]. In addition, the results for the H1.0 immunofluorescence intensity in test [3] and in test [4] were 93.3 (inactive) and 99.6 (inactive), respectively.
In the case of `CCCCCCCCC=CCCCCCCCCCCCCC(=O)O` [14(E)-Tricosenoic acid], the values for the cell number in test [1] and in test [2] were 98.3 and 98.1, respectively. Moreover, the results for the H1.0 immunofluorescence intensity in test [3] and in test [4] were 93.3 (inactive) and 104 (inactive), respectively.
On to `CC(C)(C)C1(O)CCN2CC3c4ccccc4CCc4cccc(c43)C2C1.Cl` (single isomer, unassigned; (+)) [(+)-Butaclamol.HCl], for which the cell number in test [1] worked out at 106; in test [2], 108. The H1.0 immunofluorescence intensity was 95.7 (inactive) in test [3] and 100 (inactive) in test [4].
